The source of these data is PubChem BioAssay AID449762 (Southern Research Specialized Biocontainment Screening …, 2010).

Values joined by “and” are separate entries in the source; they are usually repeats but may differ in a detail not shown here. Identical values can stand only once. Out of some 330,000 compounds screened, about 1,900 (0.58%) were called active. Inconclusive results (about 4%) are left out. These entries were drawn from the full list. Potency and affinity values are given separately. Unmarked numbers belong to inactive results. Rule as the data show it: inconclusive = inhibition above about 70% without an active follow-up result; inactive = below that.

The nature of this assay: M. tuberculosis growth inhibition, HTS (AID 449762).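 Also: bacterial growth assessed after seven days of incubation.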 As to conditions: M. tuberculosis H37Rv growth inhibition, 7H9 media; at 25 µM; stronger effect = higher value.
On to `CCCN(CC(=O)Nc1ccccc1OC)C(=O)CCC(=O)c1ccc(OCC)cc1`, for which the inhibition (in general, the drop in the measured response relative to a control, in per cent) is 3.5%.

On to `CSc1ccc(CNC(=O)C2Cc3cc(S(=O)(=O)N4CCCC4)ccc3N2C(C)=O)cc1` (stereo not drawn), for which the inhibition was 2.84%.

Consider `CCc1ccc(CNC(=O)C2Cc3cc(S(=O)(=O)N4CCCC4)ccc3N2C(C)=O)cc1` (stereo not drawn), for which the inhibition was -2.81%.

For the molecule `C=CCN(CC=C)C(=O)C[n+]1ccc(C(N)=O)cc1`, the inhibition was 6.91%.

In the case of `COCCN1C(=O)C(=O)/C(=C(/O)c2ccc(S(=O)(=O)N3CCCCC3)cc2)C1c1ccc(O)c(OC)c1` (stereo not drawn), the inhibition was -2.3%.

Regarding `CN(c1ccccc1)S(=O)(=O)c1cccc(NC(=O)CSc2nnc(N)s2)c1`, the inhibition was 3.34%.

With `O=C1Nc2ccc(Br)cc2/C1=C/c1ccc(C(=O)O)cc1`, the inhibition is 0.13%.

Turning to `O=C(CC1(O)C(=O)Nc2ccc(Br)cc21)c1ccc2c(c1)OCO2` (stereo not drawn), the inhibition is -6.14%.

Regarding `CC(C)C(=O)Nc1c2c(nn1-c1ccc([N+](=O)[O-])cc1)CS(=O)(=O)C2`, the inhibition was 3.07%.

Consider `Cc1ccc(F)cc1NC(=O)c1c(-c2ccccc2)noc1C`, for which the inhibition was -8.46%.

For the molecule `CCOc1ccc(C(=O)Nc2ccc3nc(N4CCN(CC)CC4)cc(C)c3c2)cc1`, the inhibition is 43.7%.

`CCOc1[nH]n(-c2ccccc2)c(=O)c1C=Nc1ccc(C)cc1`: the inhibition was 9.52%.

As to `CCOc1[nH]n(-c2ccccc2)c(=O)c1C=Nc1ccccc1`, the inhibition is 19%.

Turning to `Cc1ccccc1-n1c(-c2ccc([N+](=O)[O-])cc2)nc2ccccc2c1=O`, the inhibition was 2.55%.

`COc1ccc(NC(C)=O)c(C)c1`: the inhibition is -2.52%.

On to `c1ccc(-c2nc(-c3ccncc3)n[nH]2)nc1`, for which the inhibition is -0.34%.

Turning to `c1ccc(-c2n[nH]c(-c3ccccn3)n2)nc1`, the inhibition is -3.4% and -2.35%.

In the case of `O=C(NCc1ccccc1F)c1cc(=O)[nH]c2ccccc12`, the inhibition was 1.18%.

Turning to `Cc1ccc2nsnc2c1S(=O)(=O)N1CCOCC1`, the inhibition is -4.54%.

Take `COc1ccc(CCNC(=O)c2ccc(CNS(=O)(=O)c3cc(C)ccc3C)cc2)cc1OC`: the inhibition was -3.98%.

As to `Cc1c(NS(=O)(=O)c2ccc(Br)cc2)c(=O)n(-c2ccccc2)n1C`, the inhibition was 0.05%.

As for `O=S(=O)(Nc1ccccn1)c1ccc(Br)cc1`, the inhibition is 10.2%.

Turning to `O=C(c1cc(F)ccc1F)C1CCCN(CCCc2ccccc2)C1` (stereo not drawn), the inhibition was 10.3%.

Take `CC(CCc1ccccc1)NC(=O)COC(=O)C1CCC(C(C)(C)C)CC1` (stereo not drawn): the inhibition is 6.62%.

Take `CN1CCc2c(OCC(=O)N3CCC(Cc4ccccc4)CC3)cccc2C1=O`: the inhibition is 5.02%.

As to `Cc1cc(NC(=O)c2cccs2)n(-c2nc3ccccc3[nH]2)n1`, the inhibition is 57.9%.

Turning to `Cc1cc(NC(=O)c2ccc(C)s2)n(-c2nc3ccccc3[nH]2)n1`, the inhibition is 56.9%.

`CCn1nnnc1SCC(=O)N1CCCCC1`: the inhibition is 0.5%.

As to `O=C1NC(=Nc2ccccc2)SC1Cc1ccccc1` (stereo not drawn), the inhibition is -10.5%.

With `O=C1N/C(=N/N=C/c2ccc(O)cc2)SC1Cc1ccccc1` (stereo not drawn), the inhibition was -5.03%.

For the molecule `CCC(Sc1nc2ccc(N)cc2s1)C(=O)Nc1nccs1` (stereo not drawn), the inhibition is 61%.

`C[n+]1cnn2c1SCC1(COC1)C2`: the inhibition is 3.72%.

With `O=C(CNC(=O)c1ccc(Cl)cc1)c1ccccc1`, the inhibition was -1.27%.

For `O=C(CNC(=O)c1ccc(F)cc1)c1ccc(Cl)cc1`, the inhibition is 6.46%.

Regarding `C=C(C)Cn1c(C)cc(C)c(S(=O)(=O)c2cccc(C)c2)c1=O`, the inhibition is -7.99%.

For `CCOc1cc(CNc2ccc(Br)cc2)cc(Br)c1OCC(=O)NC(C)(C)C`, the inhibition is -3.44%.

With `CC(=O)c1ccc(N2CCN(C(=O)c3cc4c(C)nc5ccccc5c4o3)CC2)cc1`, the inhibition is 4.42%.

In the case of `Cc1nc2ccccc2c2oc(C(=O)N3CCN(c4ccc([N+](=O)[O-])cc4)CC3)cc12`, the inhibition is 26.2%.

For `O=C(CCS(=O)(=O)c1ccc(Cl)cc1)N1CCN(c2ccccc2F)CC1`, the inhibition was -3.9%.

As for `COc1ccc(OC)c(CN2CCN(C(=O)CNC(=O)c3cc(C)cc(C)c3)CC2)c1`, the inhibition was 1.7%.

Regarding `COc1ccc(OC)c(CN2CCN(C(=O)CCNC(=O)c3ccc(Br)cc3)CC2)c1`, the inhibition is -2.93%.

Consider `CCc1cc(C(=O)NN2C(=O)NC3(CCCCC3)C2=O)sc1C`, for which the inhibition is -5.54%.

Take `Cc1ccc(NC(=O)c2sc(Cl)nc2-c2ccccc2)cc1`: the inhibition is 1.87%.

For `O=C(NC1CCCCCC1)c1cc(S(=O)(=O)N2CCOCC2)ccc1N1CCCCC1`, the inhibition was -7.36%.

Consider `CCCCCCCNC(=O)C1(CC2CC(c3cccc(Br)c3)=NO2)CCN(C(=O)Cc2ccc(F)cc2)CC1` (stereo not drawn), for which the inhibition is 1.04%.

Regarding `CCCCCCCNC(=O)C1(CC2CC(c3ccccc3)=NO2)CCNCC1` (stereo not drawn), the inhibition is -6.2%.

Consider `Cc1ccc(-n2c(SCC(=O)NCCN3C(=O)CSC3=O)nnc2-c2ccccc2)cc1`, for which the inhibition was -2.1%.

As for `O=C(Nc1ccc(-c2csc(Nc3cccc(C(F)(F)F)c3)n2)cc1)c1ccccc1`, the inhibition was 50.9%.

Consider `O=C(Nc1ccc(-c2csc(Nc3ccccc3)n2)cc1)c1cccc(C(F)(F)F)c1`, for which the inhibition is 1.22%.

As to `O=C(N/N=C1\CCCc2ccccc21)c1ccccc1Cl`, the inhibition is 5.05%.

With `Cc1ccc(C(=O)N/N=C2\CCCc3ccccc32)c(C)c1`, the inhibition was -7.5%.

With `CCOc1ccc(CN(C)C(=O)c2cccnc2OCC)cc1OC`, the inhibition was -1.02%.

On to `CCOc1ccc(C(C)NC(=O)Nc2ccc(F)cc2F)cc1` (stereo not drawn), for which the inhibition is 6.1%.

With `Cn1c(/C=N/c2nc3ccccc3[nH]2)nc2ccccc21`, the inhibition was 43.9%.

Turning to `C(=N\Nc1nc2ccccc2[nH]1)/c1ccccc1`, the inhibition was 33.3%.

As to `CCOc1ccc(OCCNC(=O)C(NC(=O)c2c(F)cccc2F)C(C)C)cc1` (stereo not drawn), the inhibition is -12.3%.

For the molecule `COc1ccc(Nc2nnc(SC(C)C(=O)NC3CC3)s2)cc1` (stereo not drawn), the inhibition is -1.49%.

For `Cc1c(NC(=S)N/N=C/c2cccc(O)c2)c(=O)n(-c2ccccc2)n1C`, the inhibition was -10.1%.

Take `N=c1c2c(-c3ccccc3)c(-c3ccccc3)n(Cc3ccco3)c2ncn1CCCO`: the inhibition was 16.4%.

Take `N=c1c2c(-c3ccccc3)c(-c3ccccc3)n(Cc3ccco3)c2ncn1CCO`: the inhibition was 52.9%.

Consider `O=C(Oc1ccccc1C(=S)N1CCOCC1)c1ccc([N+](=O)[O-])cc1[N+](=O)[O-]`, for which the inhibition is 38.5%.

Consider `O=C(C1=C(O)C(=O)N(CCOCCO)C1c1cccc([N+](=O)[O-])c1)c1cccs1` (stereo not drawn), for which the inhibition was -3.54%.

For `Cc1ccc(-c2cc(C(=O)N3CC(C)OC(C)C3)c3ccccc3n2)o1` (stereo not drawn), the inhibition is -3.5%.

For the molecule `COc1ccc2nc(NC(=O)C3CSC4(C)CCC(=O)N34)sc2c1` (stereo not drawn), the inhibition was 8.66%.

For `COc1ccc(C(CNC(=O)c2cccc(NS(=O)(=O)c3ccccc3)c2)N(C)C)cc1` (stereo not drawn), the inhibition was -11.7%.

Regarding `CCCCCCOC(=O)C(C#N)c1nc2ccccc2nc1N1CCOCC1` (stereo not drawn), the inhibition was 5.48%.

With `CCCCCCOC(=O)C(C#N)c1nc2ccccc2nc1N1CCCCC1` (stereo not drawn), the inhibition is 6.23%.

Take `CCOC(=O)CC(=O)CSc1nccc(-c2cccnc2)n1`: the inhibition was 2.54%.

With `COc1cc(OC)cc(C(=O)NCc2ccc3c(c2)cc(C)n3C)c1`, the inhibition is 55.2%.

Turning to `O=S(=O)(NC1CCCCC1N1CCN(c2ccc(F)cc2)CC1)c1ccccc1` (stereo not drawn), the inhibition was 11.3%.

On to `COc1ccc(-c2ccc(C)cc2)cc1[C@H]1[C@@H]2C=CCC[C@@]2(C)C(=O)N1Cc1ccccc1`, for which the inhibition is 2.77%.

As for `COc1ccc(-c2ccc(N(C)C)cc2)cc1[C@H]1[C@@H]2C=CCC[C@@]2(C)C(=O)N1Cc1ccccc1`, the inhibition is -2.81%.

In the case of `CC(Sc1ccc(S(=O)(=O)N2CCOCC2)cc1[N+](=O)[O-])C(=O)O` (stereo not drawn), the inhibition is 1.21%.

`O=C(/C=C/c1ccccc1)N1CCC(N2CCC(C(=O)N3CCOCC3)CC2)CC1`: the inhibition is -6.29%.

On to `CCSc1cc(N2CCOCC2)nc(-c2ccccc2)n1`, for which the inhibition is 8.27%.

For the molecule `Cc1cc(C)n(-c2ccccc2[N+](=O)[O-])n1`, the inhibition is -3.52%.

In the case of `O=[N+]([O-])c1ccccc1/C=N/Nc1nc(N2CCCC2)nc(N2CCCC2)n1`, the inhibition is 2.55%.

In the case of `O=C(/C(=C\c1ccccc1)c1nc2ccccc2[nH]1)c1ccc(Cl)cc1`, the inhibition is 12.1%.

Turning to `O=C(/C(=C/c1ccc(Cl)cc1)c1nc2ccccc2[nH]1)c1ccccc1`, the inhibition was 0.75%.

For the molecule `Nc1nsnc1C(=O)NCCO`, the inhibition was -5.83%.

Consider `O=C1CS/C(=N/N=C/c2c[nH]c3ccccc23)N1`, for which the inhibition is 2.46%.

As to `O=C(CSc1n[nH]c(-c2ccccc2)n1)N1CCOCC1`, the inhibition is -3.77%.

Consider `O=C(CN1CCCC1)NN=C(c1ccccc1)c1ccccc1`, for which the inhibition was -2.73%.

Take `CCN(CC)CC(=O)NN=C(c1ccccc1)c1ccccc1`: the inhibition was -1.34%.

In the case of `NC(=S)N=Nc1c(O)[nH]c2c(Br)cc(Br)cc12`, the inhibition is -0.35%.

Take `COc1ccc(C(=O)NCC(=O)NCC(=O)OCC(=O)c2ccc(Br)cc2)cc1`: the inhibition is 7.79%.

In the case of `Cc1csc(NC(=O)COCC(=O)O)c1-c1nc2ccccc2s1`, the inhibition was -5.81%.

`Cc1csc(NC(=O)CSCC(=O)O)c1-c1nc2ccccc2s1`: the inhibition is -1.68%.

Consider `Cc1cc(C(=O)OCC(=O)Nc2ccc(F)cc2F)c(C)o1`, for which the inhibition was 4.91%.

As to `O=C(/C=C/c1ccccc1)NC1CC2CCC1C2` (stereo not drawn), the inhibition is -10.2%.

For `COc1ccc(/C=C/C(=O)NC2CC3CCC2C3)cc1` (stereo not drawn), the inhibition was 14.7%.

On to `Cc1c(C(=O)NC(C(C)C)C(C)C)cccc1[N+](=O)[O-]`, for which the inhibition was -0.36%.

On to `CC1CN(c2ccc(C(=O)c3ccccc3C(=O)O)cc2[N+](=O)[O-])CC(C)O1` (stereo not drawn), for which the inhibition is -1.03%.
